In the supplement of paper PMC12645437, “Orthogonal IMiD-Degron Pairs Induce Selective Protein Degradation in Cells” (ACS Chemical Biology, 2025):
In all, about 8,300 sequences were measured (“log2 fold change of degron read counts, EGFP-low vs EGFP+ sorted cells (limma voom), compound-induced degradation”: median about -1.1, highest 2% from about 3.2 on). The sample as a whole holds a higher share of the highest values than the screen did.

T1: CRBN, Q96SW2
T1 chain: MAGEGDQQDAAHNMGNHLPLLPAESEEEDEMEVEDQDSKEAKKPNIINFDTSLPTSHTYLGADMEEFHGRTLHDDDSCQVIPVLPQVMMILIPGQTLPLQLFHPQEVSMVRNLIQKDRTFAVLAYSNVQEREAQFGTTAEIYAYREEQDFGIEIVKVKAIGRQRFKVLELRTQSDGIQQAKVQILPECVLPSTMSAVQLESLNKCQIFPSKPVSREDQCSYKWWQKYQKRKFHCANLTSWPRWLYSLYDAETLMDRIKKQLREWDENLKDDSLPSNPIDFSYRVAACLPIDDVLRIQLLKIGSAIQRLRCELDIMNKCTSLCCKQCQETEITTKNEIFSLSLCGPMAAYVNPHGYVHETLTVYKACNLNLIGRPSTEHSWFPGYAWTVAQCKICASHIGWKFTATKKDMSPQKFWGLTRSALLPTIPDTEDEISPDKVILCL


Target: T1, CRBN, Q96SW2
Experiment: log2 fold change of degron read counts, EGFP-low vs EGFP+ sorted cells (limma voom), compound-induced degradation; higher = more compound-induced degradation of the degron-EGFP fusion; degrons are variants of IKZF1/3 zinc finger 2; compound dose not given here
Details: Jurkat, 18 h
[1] = compound: compound 19 (5-tert-butyl-thalidomide)
[2] = compound: compound 22 (5-morpholino-thalidomide)
[3] = compound: compound 33 (diphenyl IMiD analogue)
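Further: pooled lentiviral library of zinc finger degron-EGFP fusions in mCherry-positive Jurkat cells, FACS-sorted after compound exposure, with degron abundance counted by next-generation sequencing.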

Row | Sequence | log2 fold change of degron read counts [1] | log2 fold change of degron read counts [2] | log2 fold change of degron read counts [3] | log2 fold change of degron read counts (compound: thalidomide)
1 | FLCPQCGAQFTQKGNLLRHIKL [46F_47L_49P_50Q_52G_53A_54Q_55F_67L_, Q9UKT9] | -2.2 | -2.3 | 0.482 | -0.585
2 | FDCNICGAIFTQKGNLLRHIKL [46F_47D_49N_50I_52G_53A_54I_55F_67L_, Q9UKT9] | -1.43 | -1.22 | -0.173 | 0.319
3 | FYCEICGHSFTQKGNLLRHIKL [46F_47Y_49E_50I_52G_53H_54S_55F_67L_, Q9UKT9] | -2.01 | -3.04 | -1.92 | -2.8
4 | FVCNQCGAGFTQKGNLLRHIKL [46F_47V_49N_50Q_52G_53A_54G_55F_67L_, Q9UKT9] | -2.26 | -1.63 | -0.863 | -1.05
5 | FFCEICGHVFTQKGNLLRHIKL [46F_47F_49E_50I_52G_53H_54V_55F_67L_, Q9UKT9] | -1.37 | -1.97 | -2.03 | -1.87
6 | LSCEICGFHCTQKGNLLRHIKL [46L_47S_49E_50I_52G_53F_54H_55C_67L_, Q9UKT9] | 0.928 | 0.357 | 0.553 | 0.222
7 | LACEICGFHCTQKGNLLRHIKL [46L_47A_49E_50I_52G_53F_54H_55C_67L_, Q9UKT9] | 1.51 | 0.415 | 0.86 | -0.0575
8 | LYCEICGFHCTQKGNLLRHIKL [46L_47Y_49E_50I_52G_53F_54H_55C_67L_, Q9UKT9] | 3.13 | 3.42 | 2.8 | 1.66
9 | LICEICGFHCTQKGNLLRHIKL [46L_47I_49E_50I_52G_53F_54H_55C_67L_, Q9UKT9] | -0.287 | 0.622 | 1.12 | 1.6
10 | LWCEICGFHCTQKGNLLRHIKL [46L_47W_49E_50I_52G_53F_54H_55C_67L_, Q9UKT9] | 2.73 | 3.48 | 2.33 | 1.12
11 | LCCEICGFHCTQKGNLLRHIKL [46L_47C_49E_50I_52G_53F_54H_55C_67L_, Q9UKT9] | 0.332 | -0.174 | 1.51 | 0.845
12 | FHCNQCGARFTQKGNLLRHIKL [46F_47H_49N_50Q_52G_53A_54R_55F_67L_, Q9UKT9] | -1.49 | -1.78 | -1.81 | -2.18
13 | FVCNQCGHTFTQKGNLLRHIKL [46F_47V_49N_50Q_52G_53H_54T_55F_67L_, Q9UKT9] | -3.49 | -3.28 | -3.04 | -3.41
14 | LECPICGFDCTQKGNLLRHIKL [46L_47E_49P_50I_52G_53F_54D_55C_67L_, Q9UKT9] | -2.52 | -2.45 | -1.18 | -0.86
